This note sets out measurements from PubChem BioAssay (EPA / NIEHS).

SMILES strings stand for the structures. Records with an inconclusive call do not appear. Activity calls are given as the source filed them. How the source made its calls, unless noted: active means hit-call score of the fitted dose curve at least 0.9, where 1 is the maximum; inactive means score below 0.9.

Assay [1] can be described thus: CCTE_Shafer_MEA_dev_firing_rate_mean: CCTE's Neural Network Formation Assay for Mean Firing Rate, Shafer Lab (AID 2284031).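 Further: curve fitted for loss of firing so AC50 reflects decreased mean firing rate.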 Summed up:
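Spike frequency (spikes/recording length, averaged over active electrodes) was recorded on days 5, 7, 9 and 12 and collapsed to AUC; rat cortical cultures received compound continuously over 12 days of network development.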

Assay [2] in a line: CCTE_Shafer_MEA_dev_per_burst_spike_percent: CCTE's Neural Network Formation Assay for Percent of Spikes in a Burst, Shafer Lab (AID 2284032).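 Further: fitted as a decrease in burst spike percentage below DMSO baseline.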 Summed up: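 Value is trapezoidal AUC over recordings on days 5, 7, 9 and 12 of the well-mean fraction of spikes falling in single-electrode bursts; rat cortical cultures exposed continuously from plating, treatment renewed DIV 5 and 9, fitted downward against DMSO.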

Assay [3] in a line: CCTE_Shafer_MEA_dev_active_electrodes_number: CCTE's Neural Network Formation Assay for Number of Active Electrodes, Shafer Lab (AID 2284040; active means hit-call score of the fitted dose curve at least 0.9, where 1 is the maximum;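 further: potency for loss of active electrodes versus DMSO so lower counts are hits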). In outline: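 Counts electrodes per well firing at least 5 spikes/min, recorded on days 5, 7, 9 and 12 in rat cortical cultures dosed continuously from plating (treatment refreshed DIV 5, 9). Value is the area under the curve over recordings, fitted downward relative to DMSO.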

Assay [4] in a line: CCTE_Shafer_MEA_dev_burst_rate: CCTE's Neural Network Formation Assay for Burst Rate, Shafer Lab (AID 2284042).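 Further: potency for loss of burst rate below DMSO control.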 In outline: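 Cells plated, treated day 0; recorded DIV 5, 7, 9, 12; fed and re-treated DIV 5, 9. Endpoint: bursts per recording time, active-electrode well mean, trapezoidal AUC, fitted in decreasing direction against DMSO baseline.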
A short description of assay [5]: CCTE_Shafer_MEA_dev_bursting_electrodes_number: CCTE's Neural Network Formation Assay for Number of Bursting Electrodes, Shafer Lab (AID 2284043; active means hit-call score of the fitted dose curve at least 0.9, where 1 is the maximum;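 further: potency is for loss of bursting electrodes relative to DMSO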). In outline:
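Number of electrodes reaching ≥1 burst every 2 min was recorded at DIV 5, 7, 9 and 12 and collapsed as trapezoidal area under the curve. Cultures were rat cortical neurons on MEA plates, dosed continuously from plating with medium and treatment refreshed on DIV 5 and 9.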

Assay [6] in a line: CCTE_Shafer_MEA_dev_burst_duration_mean: CCTE's Neural Network Formation Assay for Mean Burst Duration, Shafer Lab (AID 2284045).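 Further: curve fitted for loss meaning shorter burst duration than DMSO.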 Summed up: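 Mean single-electrode burst duration (first to last spike), averaged over bursting electrodes per well, then integrated as area-under-curve across recordings at days 5, 7, 9 and 12. Rat cortical cultures on MEAs, compound present from plating, refreshed at feeds.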

Assay [7] in a line: CCTE_Shafer_MEA_dev_interburst_interval_mean: CCTE's Neural Network Formation Assay for Mean Interburst Interval, Shafer Lab (AID 2284046).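 Further: curve fitted for decrease in interburst interval relative to DMSO.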 Summed up: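 Developing rat cortical networks on 48-well MEAs receive compound from the day of plating. Burst intervals from each active electrode are averaged per well, and AUC over the recording days is fitted in the negative direction against DMSO.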

Assay [8] is described as follows: CCTE_Shafer_MEA_dev_inter_network_spike_interval_mean: CCTE's Neural Network Formation Assay for Mean Inter-network Spike Interval, Shafer Lab (AID 2284047). Summed up: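 Rat cortical cultures, 1.5 x 10^5 cells/well on 48-well MEA plates; continuous exposure days 0–12, medium and compound refreshed DIV 5, 9. Mean time between consecutive network-spike peaks; AUC across DIV 5/7/9/12; DMSO baseline, negative fitting direction.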

Assay [9] in a line: CCTE_Shafer_MEA_dev_network_spike_number: CCTE's Neural Network Formation Assay for Number of Network Spikes, Shafer Lab (AID 2284048).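 Further: synchronized bursts across electrodes counted on days 5 7 9 12 and integrated as AUC; fit as a loss of signal meaning fewer network spikes than DMSO.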 In outline:
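Number of network spikes (coordinated firing across electrodes) recorded on days 5, 7, 9 and 12 and summarised as area under the curve. Rat cortical cultures on MEA, continuous compound exposure with full medium/treatment exchange at DIV 5 and 9.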

A short description of assay [10]: CCTE_Shafer_MEA_dev_network_spike_peak: CCTE's Neural Network Formation Assay for Mean Number of Electrodes in Network Spike, Shafer Lab (AID 2284049).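 Further: fitted for loss of signal meaning fewer electrodes in network spikes than DMSO.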 In outline: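 Rat cortical primary culture, 1.5 x 10^5 cells/well, 48-well MEA (16 electrodes/well). Dosing day 0 through DIV 12, full media/compound exchange DIV 5, 9. AxIS adaptive spike detection; AUC over days 5/7/9/12; loss-of-signal vs DMSO.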

A short description of assay [11]: CCTE_Shafer_MEA_dev_spike_duration_mean: CCTE's Neural Network Formation Assay for Mean Spike Duration, Shafer Lab (AID 2284051).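 Further: potency for a decrease in mean network spike duration versus DMSO.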 Summed up:
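Readout is the average length of network spikes, clustered firing across electrodes, summed over DIV 5, 7, 9 and 12 as area under the curve. Neurons from rat cortex developed networks on MEA plates under continuous 12-day exposure.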

Assay [12] is described as follows: CCTE_Shafer_MEA_dev_network_spike_duration_std: CCTE's Neural Network Formation Assay for Standard Deviation of Network Spike Duration, Shafer Lab (AID 2284052).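 Further: hits are decreases in network spike duration SD versus DMSO vehicle.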 In outline: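 Read-out is the trapezoidal area-under-the-curve across recordings made on days 5, 7, 9 and 12, fitted in the negative direction against DMSO baseline. Neurons were primary rat cortical cells treated from day 0, with treatment renewed at each feed.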

Assay [13] can be described thus: CCTE_Shafer_MEA_dev_per_network_spike_spike_number_mean: CCTE's Neural Network Formation Assay for Mean Number of Spikes in a Network Spike, Shafer Lab (AID 2284053). In outline:
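Continuous twelve-day exposure of developing rat cortical networks grown over 16 microelectrodes per well; spontaneous firing is captured at four time points, and the per-network-spike spike number is integrated over development by trapezoidal AUC.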

A short description of assay [14]: CCTE_Shafer_MEA_dev_per_network_spike_spike_percent: CCTE's Neural Network Formation Assay for Percent of Spikes in a Network Spike, Shafer Lab (AID 2284054). In outline:
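Metric: fraction of spikes falling in a 0.05 s window at network-spike peaks. Recordings were made on days 5, 7, 9 and 12 and collapsed by trapezoidal AUC. Cultures were rat cortical neurons on MEA plates, dosed continuously from plating, re-dosed at media changes.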

A short description of assay [15]: CCTE_Shafer_MEA_dev_mutual_information_norm: CCTE's Neural Network Formation Assay for Mutual Information Normalization, Shafer Lab (AID 2284091).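 Further: mutual information between electrodes summarised as area under curve across four recording days; potency is for a decrease in mutual information relative to DMSO.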 Summed up: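 Shared information across electrodes, tracked on days 5, 7, 9 and 12 of network development and collapsed as trapezoidal area under the curve. Rat cortical cultures were treated continuously from plating, with treatment renewed at feeds on DIV 5 and 9; DMSO baseline, negative-direction fit.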

The nature of assay [16]: IUF_NPC1a_proliferation_area_72hr: Leibniz Research Institute for Environmental Medicine (IUF) 72-hour Neural Progenitor Cell Proliferation Area Assay (NPC1a) (AID 2284208). Summed up: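 Read-out: increase in sphere area over 72 h by automated phase-contrast imaging, fitted in positive direction versus DMSO baseline. One hNPC sphere (0.25-0.35 mm) per well in EGF/FGF medium; growth-factor withdrawal served as positive control.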

A short description of assay [17]: IUF_NPC1_viability_72hr: Viability Assessment at 72 hours in the Leibniz Research Institute for Environmental Medicine (IUF) Neural Progenitor Cell Proliferation Assay (NPC1) (AID 2284209). In outline: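 Viability was measured by resazurin-to-resorufin fluorescence (alamar blue) after 72 h of continuous exposure without compound renewal. Each well held one hNPC sphere (gestational week 16-19 fetal cortex, 0.25-0.35 mm) cultured in EGF/FGF proliferation medium at 37C and pH 7.2-7.6.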

Assay [18] can be described thus: CCTE_Mundy_HCI_Cortical_Synap_Neur_Matur_NeuriteSpotCountPerNeuriteLength: CCTE's Synaptogenesis and Neurite Maturation Assay in rat cortical cells for Neurite Spot Count per Neurite Length, Mundy Lab (AID 2284210). Summed up:
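Synaptophysin spots per unit neurite length, measured by automated imaging of MAP2/synaptophysin/Hoechst-stained neurons. Cultures from rat cortex received chemical at DIV 7 with media change through DIV 12; glial growth arrested by AraC at DIV 5; DMSO baseline.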

Assay [19] in a line: CCTE_Mundy_HCI_Cortical_Synap_Neur_Matur_BPCount: CCTE's Synaptogenesis and Neurite Maturation Assay in rat cortical cells for Branch Point Count, Mundy Lab (AID 2284211). In outline: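 HCI read-out of branch points from MAP2/synaptophysin/Hoechst immunofluorescence; rat cortical cultures, AraC DIV 5, dosing DIV 7, fixed DIV 12; fit in positive direction vs DMSO baseline.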

The nature of assay [20]: CCTE_Mundy_HCI_Cortical_NOG_NeuriteCount: CCTE's Neurite Outgrowth Assay in rat cortical cells for Neurite Count, Mundy Lab (AID 2284212).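 Further: cells fixed about two days after chemical exposure began.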 Summed up:
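Rat cortical primary cells; compound added 2 h post-plating, 1/10 dilution of working solution. Anti-betaIII-tubulin/AF488 ICC; ArrayScan neurite count vs DMSO.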

Assay [21] can be described thus: CCTE_Mundy_HCI_Cortical_NOG_NeuriteLength: CCTE's Neurite Outgrowth Assay in rat cortical cells for Neurite Length, Mundy Lab (AID 2284213).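 Further: neurites imaged about 48 to 50 h after chemical exposure began.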 Summed up: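 First, rat primary cortical cells were plated and, 2 h later, given test chemical as a 1/10 dilution. Finally, βIII-tubulin immunostaining enabled automated imaging of neurite length.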
Assay [22] is described as follows: CCTE_Mundy_HCI_Cortical_Synap_Neur_Matur_NeuriteLength: CCTE's Synaptogenesis and Neurite Maturation Assay in rat cortical cells for Neurite Length, Mundy Lab (AID 2284214). In outline: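 Neurite length quantified by automated high-content imaging of MAP2, synaptophysin and Hoechst staining. Rat cortical cells received chemical from DIV 7 to DIV 12 […], glial growth arrested by AraC at DIV 5; DMSO baseline.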

The term AC50 denotes the midpoint of the concentration-response curve, whichever way the signal moves.

For the compound `CC1(C)[C@H](C=C(Cl)Cl)[C@H]1C(=O)OCc1c(F)c(F)cc(F)c1F`, the AC50 in assay [1] is 23.4 µM (active); in assay [2], 23.1 µM (active); in assay [3] it was 23 µM (active); in [4] it was 23.7 µM (active); in assay [5], 23.3 µM (active); in [6], 9.92 µM (active). For the same compound, the AC50 in assay [7] is 13.9 µM (active); in [9] it was 23.3 µM (active); in assay [10] it was 16.7 µM (active); in assay [11] it was 22.8 µM (active); in [13], 13.1 µM (active); in assay [14], 12.8 µM (active). Further, the AC50 in [15] was 13.4 µM (active); in [18], 12.9 µM (active); in [19] it was 9.4 µM (active); in assay [20], 80.1 µM (active); in assay [21], 78.2 µM (active); in assay [22] it was 9.91 µM (active). For the same compound, the result in [8], in [12], in assay [16] and in assay [17] was inactive.
